A short description of experiment [1]: NCI Yeast Anticancer Drug Screen. Data for the rad50 strain (AID 155).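 Further: 0% = growth of vehicle-only cultures of the same strain.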 As to conditions: S. cerevisiae rad50 strain growth inhibition, active compounds read high. The method in brief:
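A DNA repair-deficient yeast mutant serves as the test organism; compound-induced growth inhibition is calculated against vehicle-treated cells.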

Experiment [2] in a line: NCI Yeast Anticancer Drug Screen. Data for the mec2-1 strain (AID 157). The conditions noted are these: S. cerevisiae mec2-1 strain, active compounds read high. The method in brief: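 Yeast mec2-1 mutant treated with compound. Readout: growth inhibition vs vehicle controls.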
A short description of experiment [3]: NCI Yeast Anticancer Drug Screen. Data for the sgs1 mgt1 strain (AID 161).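 Further: 0% = growth of cultures given vehicle only.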 The conditions noted are these: S. cerevisiae sgs1 mgt1 strain, active compounds read high. The method in brief:
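Mutant yeast exposed to compound; growth scored against vehicle-only wells.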

The nature of experiment [4]: NCI Yeast Anticancer Drug Screen. Data for the cln2 rad14 strain (AID 165).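 Further: 0% = growth equal to vehicle treated cultures.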 The conditions noted are these: S. cerevisiae cln2 rad14 strain, active compounds read high. The method in brief: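 cln2 rad14 yeast strain; compound exposure; growth inhibition read vs vehicle controls.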
Experiment [5] in a line: NCI Yeast Anticancer Drug Screen. Data for the bub3 strain (AID 167). The conditions noted are these: S. cerevisiae bub3 mutant strain, active compounds read high. The method in brief:
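Inhibition values come from growth of compound-treated mutant yeast normalised to vehicle-treated controls.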

Experiment [6] is described as follows: NCI Yeast Anticancer Drug Screen. Data for the mlh1 rad18 strain (AID 175). As to conditions: S. cerevisiae mlh1 rad18 strain growth inhibition, active compounds read high. The method in brief:
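Yeast w/ defined DNA-repair lesions; compound exposure; growth vs vehicle controls → % inhibition.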

Setting [7] is: at 5.0 µM (retest, dose inferred, filed as 0.5).
[8] abbreviates: at 50.0 µM (retest, dose inferred, filed as 5.0).

About 79,000 compounds went through this panel and 15% of them were active in at least one assay; those are over-represented in the sample as a whole. Unmarked numbers belong to inactive results. Calls of active or inactive are those of the source. No stated cut-off is given here; in the data, active means growth inhibition above about 70%; inactive means the rest.

`CCCCCCCCCCCCCCCCCCOP(=O)([O-])OCC[N+](C)(C)C`: the growth inhibition is 14% in experiment [1] (setting [7]); 99% (active) in experiment [1] (setting [8]); 90.5% (active) in experiment [1] (at 50.0 µM); -2% in experiment [2] (setting [7]); 99% (active) in experiment [2] (setting [8]); 92% (active) in experiment [2] (at 50.0 µM). The growth inhibition in experiment [3] (setting [7]) was -2%; in experiment [3] (setting [8]) it was 99% (active); in experiment [3] (at 50.0 µM) it was 92.5% (active); in experiment [4] (setting [7]) it was 15%; in experiment [4] (setting [8]), 89% (active); in experiment [4] (at 50.0 µM), 89.5% (active). The growth inhibition in experiment [5] (setting [7]) is 7%; in experiment [5] (setting [8]), 99% (active); in experiment [5] (at 50.0 µM) it was 90.3% (active); in experiment [6] (setting [7]), 10%; in experiment [6] (setting [8]) it was 99% (active); in experiment [6] (at 50.0 µM) it was 91.6% (active).
Consider `CCCCN(CCO)CC(O)Cn1cnc2c(N)ncnc21` (stereo not given) (tested in a mixture with another compound), for which the growth inhibition in experiment [1] (setting [7]) is -12%; in experiment [1] (setting [8]), -5%; in experiment [1] (at 50.0 µM), 21.9%; in experiment [2] (setting [7]), -12%; in experiment [2] (setting [8]), -8%; in experiment [2] (at 50.0 µM) it was -5.45%. For the same molecule, the growth inhibition is -18% in experiment [3] (setting [7]); 0% in experiment [3] (setting [8]); -3.9% in experiment [3] (at 50.0 µM); -18% in experiment [4] (setting [7]); -7% in experiment [4] (setting [8]); 18.7% in experiment [4] (at 50.0 µM). For the same molecule, the growth inhibition was 1% in experiment [5] (setting [7]); -8% in experiment [5] (setting [8]); 3.2% in experiment [5] (at 50.0 µM); 3% in experiment [6] (setting [7]); -4% in experiment [6] (setting [8]); 25.9% in experiment [6] (at 50.0 µM).
For the molecule `O=C(Nc1cccc(C(F)(F)F)c1)O/N=C(/Cl)CCl`, the growth inhibition is 3% in experiment [1] (setting [7]); 100% (active) in experiment [1] (setting [8]); 88.5% (active) in experiment [1] (at 50.0 µM); -19% in experiment [2] (setting [7]); 100% (active) in experiment [2] (setting [8]); 91.7% (active) in experiment [2] (at 50.0 µM). The growth inhibition was -51% in experiment [3] (setting [7]); 99% (active) in experiment [3] (setting [8]); 84.7% (active) in experiment [3] (at 50.0 µM); -8% in experiment [4] (setting [7]); 100% (active) in experiment [4] (setting [8]); 90.5% (active) in experiment [4] (at 50.0 µM). For the same molecule, the growth inhibition was -38% in experiment [5] (setting [7]); 100% (active) in experiment [5] (setting [8]); 88.8% (active) in experiment [5] (at 50.0 µM); -9% in experiment [6] (setting [7]); 100% (active) in experiment [6] (setting [8]); 84.2% (active) in experiment [6] (at 50.0 µM).
`CC(=O)C(=C(I)I)c1ccccc1`: the growth inhibition was -20% in experiment [1] (setting [7]); 71% (active) in experiment [1] (setting [8]); 51.6% in experiment [1] (at 50.0 µM); -21% in experiment [2] (setting [7]); 89% (active) in experiment [2] (setting [8]); 55% in experiment [2] (at 50.0 µM). For the same molecule, the growth inhibition in experiment [3] (setting [7]) was -27%; in experiment [3] (setting [8]), 93% (active); in experiment [3] (at 50.0 µM), 73.7% (active); in experiment [4] (setting [7]), 8%; in experiment [4] (setting [8]) it was 34%; in experiment [4] (at 50.0 µM), 30.8%. Besides, the growth inhibition in experiment [5] (setting [7]) is -34%; in experiment [5] (setting [8]), 83% (active); in experiment [5] (at 50.0 µM), 33.4%; in experiment [6] (setting [7]) it was -28%; in experiment [6] (setting [8]), 80% (active); in experiment [6] (at 50.0 µM), 24.2%.
As for `CN(NC(=O)c1cccs1)C1=NCCCN1`, the growth inhibition in experiment [1] (setting [7]) was 43%; in experiment [1] (setting [8]), 83% (active); in experiment [1] (at 50.0 µM), -18.2%; in experiment [2] (setting [7]) it was 8%; in experiment [2] (setting [8]), 21%; in experiment [2] (at 50.0 µM), -4.9%. Moreover, the growth inhibition was 65% in experiment [3] (setting [7]); 76% (active) in experiment [3] (setting [8]); -16.9% in experiment [3] (at 50.0 µM); 6% in experiment [4] (setting [7]); 33% in experiment [4] (setting [8]); 10.3% in experiment [4] (at 50.0 µM). The growth inhibition is 18% in experiment [5] (setting [7]); 22% in experiment [5] (setting [8]); 4.8% in experiment [5] (at 50.0 µM); 23% in experiment [6] (setting [7]); 55% in experiment [6] (setting [8]); -20.7% in experiment [6] (at 50.0 µM).
With `Nc1ccc(-c2nc3ccccc3s2)cc1I`, the growth inhibition is 34% in experiment [1] (setting [7]); 71% (active) in experiment [1] (setting [8]); 84.3% (active) in experiment [1] (at 50.0 µM); 20% in experiment [2] (setting [7]); 74% (active) in experiment [2] (setting [8]); 89.1% (active) in experiment [2] (at 50.0 µM). Besides, the growth inhibition is 44% in experiment [3] (setting [7]); 88% (active) in experiment [3] (setting [8]); 87.3% (active) in experiment [3] (at 50.0 µM); 50% in experiment [4] (setting [7]); 68% in experiment [4] (setting [8]); 86.2% (active) in experiment [4] (at 50.0 µM). For the same molecule, the growth inhibition in experiment [5] (setting [7]) is 53%; in experiment [5] (setting [8]), 95% (active); in experiment [5] (at 50.0 µM), 84.2% (active); in experiment [6] (setting [7]), 27%; in experiment [6] (setting [8]), 77% (active); in experiment [6] (at 50.0 µM), 84% (active).
`O=C(O)C1(Cc2ccc3c(c2)CCC3)Cc2ccccc2C1`: the growth inhibition is 18% in experiment [1] (setting [7]); 18% in experiment [1] (setting [8]); 90.3% (active) in experiment [1] (at 50.0 µM); -7% in experiment [2] (setting [7]); -7% in experiment [2] (setting [8]); 91.9% (active) in experiment [2] (at 50.0 µM). Further, the growth inhibition in experiment [3] (setting [7]) is 15%; in experiment [3] (setting [8]), 15%; in experiment [3] (at 50.0 µM), 88.5% (active); in experiment [4] (setting [7]) it was 5%; in experiment [4] (setting [8]) it was 5%; in experiment [4] (at 50.0 µM), 89% (active). For the same molecule, the growth inhibition in experiment [5] (setting [7]) was -6%; in experiment [5] (setting [8]) it was -6%; in experiment [5] (at 50.0 µM) it was 90% (active); in experiment [6] (setting [7]), 3%; in experiment [6] (setting [8]) it was 3%; in experiment [6] (at 50.0 µM), 86.8% (active).
On to `CC(=O)C(C=O)C(C)=O.CC(=O)CC(C)=O.CC(=O)CC(C)=O.[Ru]`, for which the growth inhibition was 4% in experiment [1] (setting [7]); 59% in experiment [1] (setting [8]); 36.9% in experiment [1] (at 50.0 µM); 60% in experiment [2] (setting [7]); 98% (active) in experiment [2] (setting [8]); 97.9% (active) in experiment [2] (at 50.0 µM). The growth inhibition in experiment [3] (setting [7]) was 16%; in experiment [3] (setting [8]), 61%; in experiment [3] (at 50.0 µM), 50.5%; in experiment [4] (setting [7]) it was 0%; in experiment [4] (setting [8]), 44%; in experiment [4] (at 50.0 µM) it was 36%. Moreover, the growth inhibition is -7% in experiment [5] (setting [7]); 33% in experiment [5] (setting [8]); -1.3% in experiment [5] (at 50.0 µM); 11% in experiment [6] (setting [7]); 66% in experiment [6] (setting [8]); 52.8% in experiment [6] (at 50.0 µM).
`S=C(Nc1ccccc1)NC1CC2C=CC1CC2` (stereo not given): the growth inhibition was -9% in experiment [1] (setting [7]); -4% in experiment [1] (setting [8]); -5% in experiment [1] (at 50.0 µM); -11% in experiment [2] (setting [7]); -12% in experiment [2] (setting [8]); 7.2% in experiment [2] (at 50.0 µM). Further, the growth inhibition in experiment [3] (setting [7]) was -4%; in experiment [3] (setting [8]), 2%; in experiment [3] (at 50.0 µM), 1.6%; in experiment [4] (setting [7]) it was -23%; in experiment [4] (setting [8]), -11%; in experiment [4] (at 50.0 µM), 31.6%. The growth inhibition is -4% in experiment [5] (setting [7]); 0% in experiment [5] (setting [8]); 19.6% in experiment [5] (at 50.0 µM); -4% in experiment [6] (setting [7]); -13% in experiment [6] (setting [8]); 13.2% in experiment [6] (at 50.0 µM).
For the molecule `O=C(CC(O)(C(F)(F)F)C(F)(F)F)C(c1ccccc1)C(O)(C(F)(F)F)C(F)(F)F` (stereo not given), the growth inhibition in experiment [1] (setting [7]) is 6%; in experiment [1] (setting [8]), 82% (active); in experiment [1] (at 50.0 µM), 71.8% (active); in experiment [2] (setting [7]), 13%; in experiment [2] (setting [8]) it was 79% (active); in experiment [2] (at 50.0 µM) it was 91.5% (active). Also, the growth inhibition is -3% in experiment [3] (setting [7]); 86% (active) in experiment [3] (setting [8]); 84.2% (active) in experiment [3] (at 50.0 µM); 13% in experiment [4] (setting [7]); 92% (active) in experiment [4] (setting [8]); 90.5% (active) in experiment [4] (at 50.0 µM). For the same molecule, the growth inhibition in experiment [5] (setting [7]) was -14%; in experiment [5] (setting [8]) it was 41%; in experiment [5] (at 50.0 µM) it was 83.2% (active); in experiment [6] (setting [7]) it was 5%; in experiment [6] (setting [8]), 93% (active); in experiment [6] (at 50.0 µM), 93.6% (active).

Values taken from PubChem BioAssay (NCI).
